Test systems include DU-145 prostate; MALME-3M melanoma; MDA-MB-231 breast; RXF 393 renal; SF-268 CNS; SF-295 CNS; SF-539 CNS; UACC-257 melanoma; M14 melanoma.
What all share (assay): NCI-60 one-dose screen, 48 h (100 = growth as untreated, 0 = no growth, -100 = all killed)
Common to all, as to details: 10 µM unless noted

About 83,000 compounds went through this panel and 20% of them were active in at least one assay; those are over-represented in the sample as a whole.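 Method: cells in 96-well plates; compound added at one concentration; 48 h incubation; percent growth measured; values under 10 scored active.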 A number with no mark means an inactive call. Calls of active or inactive are those of the source.

Drawing on PubChem BioAssay (NCI), this text covers growth for 14 molecules.

`c1ccc2[nH]c(-c3ccc(Nc4nc(N5CCCC5)nc5[nH]ncc45)cc3)nc2c1`: the growth in the assay on DU-145 prostate was -6.9% (active); in the assay on MALME-3M melanoma it was -71.5% (active); in the assay on MDA-MB-231 breast, -48.5% (active); in the assay with RXF 393 renal, -81.5% (active); with SF-268 CNS, -7.79% (active); with SF-295 CNS, -63.3% (active). The growth was -68.1% (active) in the assay on SF-539 CNS, -90.5% (active) in the assay on UACC-257 melanoma and -78% (active) with M14 melanoma.
With `Cc1cc(N2CCOCC2)nc(N[C@@H]2CCC[C@H](Nc3ccnc4cc(Cl)ccc34)C2)n1`, the growth in the assay on DU-145 prostate is 26.2%; with MALME-3M melanoma it was -75.3% (active); in the assay with MDA-MB-231 breast, -53.7% (active); in the assay with RXF 393 renal, -57.6% (active); with SF-268 CNS, 19.1%; in the assay with SF-295 CNS, -66.2% (active). Also, the figures for the growth in the assay with SF-539 CNS, with UACC-257 melanoma and with M14 melanoma were -79.7% (active), -86.4% (active) and -86.7% (active), respectively.
Regarding `COc1cc(-c2nc(C(=O)NCC(=O)NO)nn2-c2ccc(Cl)cc2)cc(OC)c1OC`, the growth was 107% with DU-145 prostate; 129% in the assay with MALME-3M melanoma; 101% with MDA-MB-231 breast; 107% with RXF 393 renal; 104% in the assay with SF-268 CNS; 107% in the assay with SF-295 CNS. Further, the growth was 96.7% in the assay on SF-539 CNS, 86.8% in the assay on UACC-257 melanoma and 101% in the assay on M14 melanoma.
For `CC(=O)c1cc(C(=O)c2ccc3c(c2)Sc2ccccc2N3)n2ccccc12`, the growth in the assay with DU-145 prostate is 1.94% (active); in the assay with MALME-3M melanoma, 53.1%; in the assay with MDA-MB-231 breast, 17.9%; with RXF 393 renal it was 7.01% (active); in the assay on SF-268 CNS it was 29.7%; in the assay on SF-295 CNS, 8.93% (active). In addition, the results for the growth in the assay with SF-539 CNS, with UACC-257 melanoma and in the assay on M14 melanoma were -38.3% (active), 51.4% and 20.1%, respectively.
As to `CN1CCN(c2nc(NCCCCNc3ccnc4cc(Cl)ccc34)c3ccccc3n2)CC1`, the growth in the assay with DU-145 prostate is 75.7%; in the assay with MALME-3M melanoma it was -53.5% (active); with MDA-MB-231 breast, -5.35% (active); with RXF 393 renal it was 9.29% (active); with SF-268 CNS, 64.9%; in the assay with SF-295 CNS, 80%. The growth with SF-539 CNS was -73.7% (active); in the assay with UACC-257 melanoma it was -32.4% (active); with M14 melanoma, -75.9% (active).
Take `CCOc1ccc(C(C)=O)cc1NC(=O)c1cccc(-c2nnn(CC)n2)c1`: the growth in the assay on DU-145 prostate is 16.7%; with MALME-3M melanoma, 47.2%; with MDA-MB-231 breast it was 47.9%; with RXF 393 renal, -1.89% (active); in the assay on SF-268 CNS, 59%; in the assay with SF-295 CNS, 7.49% (active). In addition, the values for the growth in the assay with SF-539 CNS, in the assay with UACC-257 melanoma and in the assay with M14 melanoma were -16.7% (active), 57.1% and 9.12% (active), respectively.
In the case of `O=C(CCCCC(=O)N/N=C\c1ccccc1O)N/N=C\c1ccccc1O`, the growth was 45.1% in the assay on DU-145 prostate; 32.6% in the assay with MALME-3M melanoma; 50% in the assay on MDA-MB-231 breast; 43.4% in the assay on RXF 393 renal; 40% in the assay with SF-268 CNS; 37.9% in the assay on SF-295 CNS. For the same molecule, the growth was 19% with SF-539 CNS, 26% in the assay on UACC-257 melanoma and 20.9% in the assay on M14 melanoma.
Take `O=C(Cc1ccc(/C=C/C(=O)c2ncc[nH]2)cc1)Nc1ccc(F)cc1`: the growth was 15.9% with DU-145 prostate; 96.6% in the assay with MALME-3M melanoma; 22.6% with MDA-MB-231 breast; 19.3% with RXF 393 renal; 27.7% in the assay on SF-268 CNS; 33.1% with SF-295 CNS. In addition, the growth with SF-539 CNS was -21.7% (active); in the assay with UACC-257 melanoma, 92.1%; in the assay with M14 melanoma, 54.9%.
On to `COc1cc(/C=C/C(=O)c2cccnc2Nc2ccc(F)cc2)cc(OC)c1OC`, for which the growth with DU-145 prostate is 0.388% (active); in the assay on MALME-3M melanoma it was 94.2%; in the assay on MDA-MB-231 breast, 37.9%; in the assay with RXF 393 renal, 22.6%; in the assay with SF-268 CNS it was 21.6%; with SF-295 CNS, 57.6%. Also, the growth with SF-539 CNS was 56.1%; in the assay with UACC-257 melanoma, 31.9%; in the assay with M14 melanoma it was 70%.
In the case of `COc1cccc2c1C(=O)c1c(O)c3c(c(O)c1C2=O)C[C@](O)(C(=O)CO)C[C@H]3O[C@@H]1C[C@@H](NC(=O)CCCN(C)C2(c3ccc(F)cc3)CC3CCC2C3)[C@H](O)[C@@H](C)O1` (stereo partly specified), the growth in the assay on DU-145 prostate is -48.4% (active); with MALME-3M melanoma, -83.2% (active); with MDA-MB-231 breast, -76.4% (active); in the assay with RXF 393 renal, -95.8% (active); in the assay with SF-268 CNS, -82.4% (active); with SF-295 CNS, -92.9% (active). For the same molecule, the growth is -81.6% (active) in the assay on SF-539 CNS, -26.9% (active) in the assay with UACC-257 melanoma and -86.8% (active) with M14 melanoma.
In the case of `CCN(CC)c1ccc2c(c1)Oc1nc(N)c(C#N)c(N)c1C2Sc1ccc(SC)cc1` (stereo unspecified), the growth was -48% (active) with DU-145 prostate; -15.9% (active) in the assay with MALME-3M melanoma; -39.3% (active) in the assay with MDA-MB-231 breast; -67.6% (active) in the assay with RXF 393 renal; 4.56% (active) with SF-268 CNS; -54.2% (active) in the assay with SF-295 CNS. In addition, the results for the growth with SF-539 CNS, in the assay with UACC-257 melanoma and with M14 melanoma were -71.8% (active), 55.6% and -42.3% (active), respectively.
Consider `Clc1ccc2c(NCCCNc3nc(-n4ccnc4)nc4ccccc34)ccnc2c1`, for which the growth with DU-145 prostate was 94.8%; with MALME-3M melanoma it was 102%; with MDA-MB-231 breast, 83.2%; in the assay on RXF 393 renal, 81%; with SF-268 CNS it was 89%; with SF-295 CNS it was 89.6%. Also, the values for the growth with SF-539 CNS, in the assay on UACC-257 melanoma and in the assay with M14 melanoma were 76.1%, 94.2% and 95.1%, respectively.
Turning to `Cc1cc(N2CCCCCC2)nc(NC2CCCC(Nc3ccnc4cc(Cl)ccc34)C2)n1` (stereo unspecified), the growth in the assay with DU-145 prostate is -70.7% (active); with MALME-3M melanoma, -89% (active); in the assay with MDA-MB-231 breast, -88.5% (active); with RXF 393 renal, -81% (active); in the assay with SF-268 CNS, -70% (active); in the assay on SF-295 CNS it was -85.1% (active). Also, the growth with SF-539 CNS was -92.1% (active); with UACC-257 melanoma, -78.9% (active); in the assay on M14 melanoma, -86.5% (active).
For `COc1ccc(-c2nnc(SCC(=O)c3ccc(Cl)cc3)o2)cc1`, the growth is 108% with DU-145 prostate; 106% in the assay with MALME-3M melanoma; 98.7% in the assay on MDA-MB-231 breast; 113% in the assay on RXF 393 renal; 101% in the assay on SF-268 CNS; 101% in the assay with SF-295 CNS. The results for the growth with SF-539 CNS, in the assay with UACC-257 melanoma and in the assay on M14 melanoma were 95.6%, 107% and 106%, respectively.
